Test [1] can be described thus: qHTS assay to identify small molecule antagonists of the glucocorticoid receptor (GR) signaling pathway - cell viability counter screen (AID 720693; note: nearly all actives have a fitted effect of over 55% in size). (In general: qHTS replaces the single test concentration by a dilution series.)
Test [2] can be described thus: qHTS assay for identifying genotoxic compounds that show differential cytotoxicity against isogenic chicken DT40 cell lines with known DNA damage response pathways - wild type cell line (AID 743012). Note: nearly all actives have a fitted effect of over 60% in size. Note: potency is the fitted concentration of half-maximal effect. In outline:
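Cells (DT40 wild type, 300/well) are treated with DMSO-dissolved compounds after a ~0.5 h pre-incubation and kept 40 h at 37 C/5% CO2. Viability is then measured by CellTiter-Glo luminescence following 30 min at room temperature.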

Test [3] in a line: qHTS assay for identifying genotoxic compounds that show differential cytotoxicity against isogenic chicken DT40 cell lines with known DNA damage response pathways - Rad54/Ku70 mutant cell line (AID 743015). Note: nearly all actives have a fitted effect of over 60% in size.
Test [4] is described as follows: qHTS assay to identify small molecule antagonists of the androgen receptor (AR) signaling pathway - cell viability counter screen (AID 743033; note: nearly all actives have a fitted effect of over 45% in size).
Test [5] is described as follows: qHTS assay to identify small molecule antagonists of the androgen receptor (AR) signaling pathway using the MDA cell line - cell viability counter screen (AID 743041; note: nearly all actives have a fitted effect of over 45% in size). In outline: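 Same-well cytotoxicity was assessed by CellTiter-Fluor in MDA-kb2 AR-luc cells after 16 h of compound treatment under R1881 agonism.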
The nature of test [6]: qHTS assay to identify small molecule antagonists of the thyroid receptor (TR) signaling pathway (AID 743065). Note: nearly all actives have a fitted effect of over 55% in size. Note: potency is the fitted concentration of half-maximal effect. In outline:
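GH3.TRE-Luc rat pituitary cells (two TREs driving luciferase) were dosed with compound, then stimulated with 1 nM T3 (final) for 23.5 h at 37 C. ONE-Glo luminescence was the read-out, with CellTiter-Fluor fluorescence as the cytotoxicity counter-screen.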

Test [7] relates to thyroid hormone receptor (rat, GH3 cells). The test can be described thus: qHTS assay to identify small molecule agonists of the thyroid receptor (TR) signaling pathway (AID 743066; calls by dose curve).
In test [8] the target is Estrogen receptor (Homo sapiens) (UniProt P03372). As to the kind of experiment: qHTS assay to identify small molecule antagonists of the estrogen receptor alpha (ER-alpha) signaling pathway (AID 743069; active = well fitted curve in the direction sought with a large enough effect in the signal ratio in the repeat runs, not every such curve was filed as active; the % refers to the signal ratio). In outline:
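Reporter cells (ER-alpha-bla, HEK293 background) are conditioned overnight in stripped-serum medium (2% charcoal-stripped FBS). Compound and 17beta-estradiol exposure runs 18 hr at 37C, 5% CO2.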

For test [9] the target is unchanged. As to the kind of experiment: qHTS assay to identify small molecule agonists of the estrogen receptor alpha (ER-alpha) signaling pathway (AID 743075; calls by dose curve;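 note: HEK293 GripTite cells with ER-alpha and UAS-driven beta-lactamase reporter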).
The target is the same in test [10]. The test can be described thus: qHTS assay to identify small molecule agonists of the estrogen receptor alpha (ER-alpha) signaling pathway using the BG1 cell line (AID 743079). Note: nearly all actives have a fitted effect of over 20% in size.
Test [11] is described as follows: qHTS assay to identify small molecule antagonists of the estrogen receptor alpha (ER-alpha) signaling pathway using the BG1 cell line - cell viability counter screen (AID 743081).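 Note: compound given together with 17beta-estradiol as the ER stimulus; series mostly up to about 70 µM; nearly all actives have a fitted effect of over 45% in size.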
For the next test, the target named is Aromatase (Homo sapiens) (UniProt P11511). The test can be described thus: qHTS assay to identify aromatase inhibitors (AID 743083). Note: series mostly up to about 70 µM; nearly all actives have a fitted effect of over 55% in size.
Test [12] in a line: qHTS assay to identify small molecule antagonists of the estrogen receptor alpha (ER-alpha) signaling pathway - cell viability counter screen (AID 743074; calls by dose curve;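 note: HEK293 cells carrying ER-alpha-UAS-bla reporter stimulated with 17beta-estradiol; nearly all actives have a fitted effect of over 45% in size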).
A short description of test [13]: qHTS assay to identify small molecule antagonists of the estrogen receptor alpha (ER-alpha) signaling pathway using the BG1 cell line (AID 743080; calls by dose curve;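 note: BG1 cells stimulated with 17beta-estradiol alongside compound; series mostly up to about 70 µM; nearly all actives have a fitted effect of over 25% in size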). In outline:
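BG1-Luc-4E2 cells (endogenous full-length ER-alpha, stable 4×ERE-luciferase) were starved 5 days in phenol-red-free medium with 10% charcoal-stripped FBS, plated 24 h, then given compound plus 17beta-estradiol for 21.5 h at 37 C; ONE-Glo luminescence read after 30 min.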

The nature of test [14]: qHTS assay for identifying genotoxic compounds that show differential cytotoxicity against isogenic chicken DT40 cell lines with known DNA damage response pathways - Rev3 mutant cell line (AID 743014). Note: nearly all actives have a fitted effect of over 55% in size. Note: potency is the fitted concentration of half-maximal effect.
A short description of test [15]: qHTS assay to identify small molecule antagonists of the thyroid receptor (TR) signaling pathway - cell viability counter screen (AID 743064). Note: nearly all actives have a fitted effect of over 50% in size. Note: potency is the fitted concentration of half-maximal effect. In outline: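 Plate GH3.TRE-Luc cells; incubate 4 h at 37 °C; add compound, then T3 to 1 nM final; incubate 23.5 h; add CellTiter-Fluor; incubate 30 min at 37 °C, 5% CO2; read fluorescence.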
In test [16] the target is Androgen receptor (Homo sapiens) (UniProt P10275). The test can be described thus: qHTS assay to identify small molecule antagonists of the androgen receptor (AR) signaling pathway (AID 743035; active = well fitted inhibition curve with a large enough effect in the signal ratio in the repeat runs, not every such curve was filed as active; the % refers to the signal ratio). In outline: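 Antagonism is scored as loss of R1881-driven beta-lactamase reporter expression in HEK293 cells carrying the reporter under a UAS element, after 16 h co-treatment at 37C and a 2 h room-temperature FRET substrate read.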

For test [17] the target is unchanged. As to the kind of experiment: qHTS assay to identify small molecule agonists of the androgen receptor (AR) signaling pathway using the MDA cell line (AID 743040; note: nearly all actives have a fitted effect of over 20% in size). In outline: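 Human breast carcinoma MDA-kb2 reporter cells (MMTV-luc, AR/GR elements) were treated for 16 h at 37C in 0% CO2 following a 5 h settling period. Signal was quantified by ONE-Glo luminescence.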

Test [18] has the same target. The test can be described thus: qHTS assay to identify small molecule antagonists of the androgen receptor (AR) signaling pathway using the MDA cell line (AID 743042; note: nearly all actives have a fitted effect of over 55% in size). In outline:
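MDA-kb2 breast carcinoma cells carrying MMTV-luciferase (AR/GR responsive) were co-treated with compounds and the agonist R1881 for 16 h at 37C. Inhibition read as ONE-Glo luminescence; CellTiter-Fluor fluorescence measured in parallel for cytotoxicity.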

Records with an inconclusive call do not appear. Active and inactive are the calls of the source. Unless noted, calls come from the whole dose curve; as a rule, active = well fitted curve in the direction sought with a large enough effect in the repeat runs; inconclusive = weak or mixed curves; inactive = no such curve, though single readings can be large; an effect the other way counts as inactive or inconclusive.

For ten compounds, Potency and outcome results are on record in PubChem BioAssay (Tox21).

Sequence of Aromatase (Homo sapiens) (P11511 whole entry, looked up): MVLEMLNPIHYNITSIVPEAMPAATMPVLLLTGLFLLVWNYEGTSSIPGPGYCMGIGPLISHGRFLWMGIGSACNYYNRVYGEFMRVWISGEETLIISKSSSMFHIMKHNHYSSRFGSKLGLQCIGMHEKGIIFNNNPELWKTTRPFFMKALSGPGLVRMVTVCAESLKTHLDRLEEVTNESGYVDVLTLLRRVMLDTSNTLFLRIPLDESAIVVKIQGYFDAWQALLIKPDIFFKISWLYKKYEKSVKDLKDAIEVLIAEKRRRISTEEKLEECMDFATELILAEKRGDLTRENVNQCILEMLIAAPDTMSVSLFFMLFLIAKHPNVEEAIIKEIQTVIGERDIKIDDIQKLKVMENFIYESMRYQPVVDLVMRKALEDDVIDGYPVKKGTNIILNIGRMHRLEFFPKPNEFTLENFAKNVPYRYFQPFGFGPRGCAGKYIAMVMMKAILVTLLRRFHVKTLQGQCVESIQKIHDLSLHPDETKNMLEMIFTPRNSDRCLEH
Sequence of Androgen receptor (Homo sapiens) (P10275 whole entry, looked up): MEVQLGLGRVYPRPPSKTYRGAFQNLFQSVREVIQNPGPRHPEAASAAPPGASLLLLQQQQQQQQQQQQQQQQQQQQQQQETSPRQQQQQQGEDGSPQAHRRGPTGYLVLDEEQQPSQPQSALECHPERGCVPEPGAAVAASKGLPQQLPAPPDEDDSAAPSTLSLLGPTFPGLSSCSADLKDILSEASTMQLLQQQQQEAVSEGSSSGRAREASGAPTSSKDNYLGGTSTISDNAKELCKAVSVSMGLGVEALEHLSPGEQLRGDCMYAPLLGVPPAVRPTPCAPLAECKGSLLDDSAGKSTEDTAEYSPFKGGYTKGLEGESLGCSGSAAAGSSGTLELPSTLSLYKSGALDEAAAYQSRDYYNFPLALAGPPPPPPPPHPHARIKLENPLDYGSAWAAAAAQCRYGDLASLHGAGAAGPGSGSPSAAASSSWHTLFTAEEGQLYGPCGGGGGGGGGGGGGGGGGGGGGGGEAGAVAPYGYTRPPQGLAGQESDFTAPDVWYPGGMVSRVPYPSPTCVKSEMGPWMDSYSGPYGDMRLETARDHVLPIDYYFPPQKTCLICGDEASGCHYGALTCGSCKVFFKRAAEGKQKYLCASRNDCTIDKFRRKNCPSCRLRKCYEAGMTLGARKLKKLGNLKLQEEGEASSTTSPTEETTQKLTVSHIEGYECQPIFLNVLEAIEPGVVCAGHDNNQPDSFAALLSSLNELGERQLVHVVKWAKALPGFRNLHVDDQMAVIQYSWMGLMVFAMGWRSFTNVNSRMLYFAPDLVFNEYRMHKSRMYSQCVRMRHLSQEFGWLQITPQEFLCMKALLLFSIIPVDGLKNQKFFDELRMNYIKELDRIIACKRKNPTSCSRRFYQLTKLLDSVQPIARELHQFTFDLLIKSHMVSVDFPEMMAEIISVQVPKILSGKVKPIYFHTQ
Sequence of Estrogen receptor (Homo sapiens) (P03372 whole entry, looked up): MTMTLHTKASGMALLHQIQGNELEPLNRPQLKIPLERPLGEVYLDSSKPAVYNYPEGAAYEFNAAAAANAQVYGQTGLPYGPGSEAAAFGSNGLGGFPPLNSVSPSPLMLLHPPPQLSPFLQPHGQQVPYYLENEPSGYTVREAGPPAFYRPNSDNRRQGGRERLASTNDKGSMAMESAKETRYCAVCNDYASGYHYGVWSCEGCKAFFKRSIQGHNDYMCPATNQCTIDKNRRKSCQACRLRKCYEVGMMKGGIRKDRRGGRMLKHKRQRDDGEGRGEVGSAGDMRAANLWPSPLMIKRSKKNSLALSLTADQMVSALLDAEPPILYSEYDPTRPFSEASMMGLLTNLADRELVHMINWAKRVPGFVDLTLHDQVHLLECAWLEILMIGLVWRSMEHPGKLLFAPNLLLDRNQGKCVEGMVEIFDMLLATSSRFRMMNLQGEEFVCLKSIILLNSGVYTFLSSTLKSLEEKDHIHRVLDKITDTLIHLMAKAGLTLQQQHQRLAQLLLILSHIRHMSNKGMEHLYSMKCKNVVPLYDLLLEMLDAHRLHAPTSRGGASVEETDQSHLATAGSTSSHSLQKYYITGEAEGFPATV

As to `O=C(O)Cn1c(C(=O)Nc2nc(-c3ccccc3Cl)cs2)cc2ccccc21`, the Potency entry in [1], in [2], in test [3], in [4], in test [5] and in test [7] was “inactive” each time. Besides, the Potency entry (in test [8]; in [9]; in test [10]; in test [11]; with Aromatase (Homo sapiens)) was “inactive” in each case. Moreover, the Potency in test [6] was 26.6 µM (active).

Consider `CC[C@@H]1C[C@H](N(Cc2cc(C(F)(F)F)cc(C(F)(F)F)c2)C(C)=O)c2cc(C(F)(F)F)ccc2N1C(=O)OC(C)C`, for which the Potency result in test [1], in test [4], in [5], in test [6], in test [7] and in [8] was “inactive” throughout. In addition, the Potency entry in test [9], in test [10] and in test [13] was “inactive” throughout. For the same compound, in test [2], the Potency was 27.3 µM (active). In test [12], the compound was called inactive.

For the compound `CC(C)(C)C1CCCCC1O` (stereo not given), the Potency result in test [1], in test [14], in [3], in [4], in [5] and in test [15] was “inactive” throughout. In addition, the Potency entry (in test [7]; in test [8]; in [9]; in test [10]; in [11]; in the test with Aromatase (Homo sapiens)) was “inactive” each time. For the same compound, in test [12], the outcome was inactive.

On to `O=C1c2cccc(O)c2C(=O)c2c(O)cc(CO)cc21`, for which the Potency entry in test [1], in test [2], in test [4], in test [5], in test [15] and in test [7] was “inactive” in each case. For the same compound, the Potency entry (in [9]; in test [11]; with Aromatase (Homo sapiens)) was “inactive” in each case. Besides, the compound was classed as inactive in test [12].

In the case of `CCOC(=O)CC(=O)c1cc(F)c(Cl)nc1Cl`, the Potency entry in [1], in test [14], in test [4], in [5], in test [15] and in test [6] was “inactive” throughout. The Potency entry (in test [7]; in test [8]; in [9]; in test [10]; in test [11]; in the test with Aromatase (Homo sapiens)) was “inactive” in each case. Also, the compound was called inactive in [12].

As to `CCC(=O)OC(C)(C)C1CC=C(C)CC1` (stereo not given), the Potency result in test [1], in test [4], in test [5], in [15], in [6] and in [7] was “inactive” throughout. Besides, the Potency result (in test [9]; in test [11]; in the test with Aromatase (Homo sapiens)) was “inactive” in each case. In addition, the Potency in [14] was 48.6 µM (active).

Regarding `O=C(O)[C@@H]1[C@H]2C[C@H]3c4[nH]c5ccccc5c4CCN3C[C@@H]2CC[C@@H]1O`, the Potency result in test [1], in test [14], in [4], in test [16], in test [17] and in test [5] was “inactive” in each case. Also, the Potency entry in test [18], in test [15], in test [7], in test [8], in test [9] and in test [10] was “inactive” in each case. The Potency entry (in test [11]; in the test with Aromatase (Homo sapiens)) was “inactive” each time. Besides, in [12], the result was inactive.

As to `N=C(N=C(N)N)N1CCOCC1`, the Potency entry in [1], in [2], in [3], in [4], in test [5] and in test [15] was “inactive” in each case. Further, the Potency result in test [7], in test [8], in test [9], in [10], in [13] and in test [11] was “inactive” throughout. Moreover, in the test with Aromatase (Homo sapiens), the Potency result was “inactive”. Further, the compound was called inactive in test [12].

For `OCCC1CCCCN1` (stereo not given), the Potency result in [1], in test [14], in [4], in test [5], in [15] and in test [6] was “inactive” in each case. For the same compound, the Potency entry (in test [8]; in test [9]; in test [10]; in test [11]; in the test with Aromatase (Homo sapiens)) was “inactive” in each case. Moreover, the result in test [12] was inactive.

For `Cc1ccc(O)c([C@H](CCN(C(C)C)C(C)C)c2ccccc2)c1`, the Potency entry (in [1]; in test [4]; in test [5]; in test [7]; in [11]; with Aromatase (Homo sapiens)) was “inactive” throughout. Moreover, the Potency is 26.6 µM (active) in test [2], 11.9 µM (active) in test [15] and 26.6 µM (active) in test [6]. Further, the call in test [12] was inactive.
